Inconclusive results are not listed. Unmarked numbers belong to inactive results. The source made the active and inactive calls. Calls come from the whole dose curve; as a rule, active = well fitted inhibition curve with a large enough effect; inconclusive = small, poorly fitted or top-dose-only effect; inactive = flat fitted curve, though single readings scatter. Where a SMILES comes first, the peptide text is derived from it. [ ]: non-standard residue; d: D form. ξ: configuration not given here. ξPhe(βξ-Me) = CC(c1ccccc1)C(N)C(=O)O; GABA = NCCCC(=O)O

Experiment [1] relates to CRL-7250. The experiment can be described thus: Cytotoxic Profiling of Annotated Libraries Using Quantitative High-Throughput Screening (AID 1296008). Note: nearly all actives have a fitted effect of over 60% in size. Conditions: Five cell lines viability, CellTiter-Glo ATP luminescence, 48-72 h; max response: active compounds read low. The method, boiled down:
(§1)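 Compounds were pin-transferred onto cells and incubated 48 or 72 hr at 37 degree Celsius, 95% humidity. CellTiter-Glo was added, plates sat 10 min at room temperature, then ATP-coupled luminescence was imaged as the viability read-out.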

Experiment [2] has as its system HEK293. The experiment is described as above. The settings on record: Five cell lines viability, CellTiter-Glo ATP luminescence, 48-72 h; max response: active compounds read low. Put shortly: as §1
In general terms: In ATP-based viability assays light output follows the ATP content of the culture.
% is set by controls: 0 for no effect and ±100 for the full control effect; potency is the fitted concentration of half-maximal effect.

For `N#Cc1ccc2[nH]cc(CCCCN3CCN(c4ccc5oc(C(N)=O)cc5c4)CC3)c2c1`, the max response in experiment [1] is -7.54%. For the same compound, the Potency in experiment [2] is 8.2 µM (active).
For the compound `O=C(Nc1ccccc1-c1cn2c(CN3CCNCC3)csc2n1)c1ccc2ccccc2n1`, the outcome in experiment [1] was inactive. In addition, in experiment [2], the max response was -4.98%.
As for `CC1(C)CC[C@]2(C(=O)O[C@@H]3O[C@H](CO)[C@@H](O)[C@H](O)[C@H]3O)CC[C@]3(C)C(=CCC4[C@@]5(C)C[C@@H](O)[C@H](O)[C@@](C)(CO)C5CC[C@]43C)C2[C@@H]1O` (stereo partly specified), the max response in experiment [1] was 1.08%; in experiment [2] it was -3.93%.
For the compound `CN(C)c1nc(NC2CCC(NCCc3ccc(Br)cc3OC(F)(F)F)CC2)nc2ccccc12` (stereo unspecified), the Potency in experiment [1] is 18.4 µM (active); in experiment [2] it was 5.17 µM (active).
In the case of `O=C1NC(Cc2c[nH]c3ccccc23)C(=O)NC1Cc1cnc[nH]1` (stereo unspecified), the result in experiment [1] was inactive. The max response in experiment [2] was -5.57%.
`CC(CCC1(O)OC2CC3C4CCC5CC(O[C@@H]6O[C@H](CO)[C@@H](O)[C@H](O)[C@H]6O[C@@H]6O[C@@H](C)[C@H](O)[C@@H](O)[C@H]6O)C(O)CC5(C)C4CCC3(C)C2C1C)CO[C@@H]1O[C@H](CO)[C@@H](O)[C@H](O)[C@H]1O` (stereo partly specified): the max response was -4.35% in experiment [1] and 0.184% in experiment [2].
The corresponding values for `C[C@@H]1CC[C@]2(C(=O)O)CC[C@]3(C)C(=CCC4[C@@]5(C)CC[C@H](O)C(C)(C)C5C(O)C[C@]43C)[C@@H]2[C@]1(C)O` (stereo partly specified) are -5.69% and 4.01%.
For `CC/C=C\[C@H](O)[C@H](O)C1=C(C)C(=O)[C@]2(O1)C(=O)N[C@@](OC)(C(=O)c1ccccc1)[C@@H]2O`, in that order: -16% and -0.3%.
For `C[C@H]1CC[C@@]2(OC1)O[C@H]1CC3C4CC[C@H]5C[C@@H](O)[C@H](O)C[C@]5(C)C4=CC(=O)[C@]3(C)[C@H]1[C@@H]2C` (stereo partly specified), in that order: -0.885% and -6.34%.
Turning to `CC[C@H](NC(=O)[C@H](CS(=O)(=O)CC1CC1)N[C@@H](c1ccc(F)cc1)C(F)(F)F)C(=O)C(=O)NC1CC1`, the max response in experiment [1] was 3.55%; in experiment [2], -20.2%.
For `C[C@H](C(=O)NC1CCCC1)N(C(=O)Cn1nnc(-c2ccc3c(c2)OCO3)n1)C1CCCCC1`, the compound was classed as inactive in experiment [1]. Further, in experiment [2], the max response was 2.96%.
For `COc1ccc(CNC(=O)c2sc3nc(C)cc(C)c3c2N)cc1`, the results for the max response in experiment [1] and in experiment [2] were -0.266% and -0.378%, respectively.
For `CN(C)CC1CCOC1(c1ccccc1)c1ccccc1` (stereo unspecified), in that order: -5.19% and -21.7%.
Turning to `CN1CCN(Cc2ccc(-c3cnc4[nH]cc(-c5ccc6[nH]ccc6c5)c4c3)cc2)CC1`, the Potency was 10.3 µM (active) in experiment [1] and 6.51 µM (active) in experiment [2].
As for `Fc1ccc2nc(CCC#Cc3ccccn3)cn2c1`, the max response is -4.35% in experiment [1] and -6.15% in experiment [2].
Turning to `CC12CCC3c4ccc(OC5OC(C(=O)O)C(O)C(O)C5O)cc4CCC3C1CCC2O` (stereo unspecified), in experiment [1], the compound was called inactive. Moreover, the max response in experiment [2] is 3.31%.
Regarding `Nc1nc2c(ncn2[C@@H]2O[C@H](CO)[C@@H](O)[C@H]2O)c(=O)[nH]1`, the max response in experiment [1] is -5%; in experiment [2], -9.89%.
For `O=C(c1ccc2nccnc2c1)N1CCCCC1`, in that order: -4.12% and -81.1%.
For `C=C[C@]1(C)C[C@H](O)[C@@H]2[C@H](OC(=O)[C@@H]2C)C1/C(C)=C/O[C@@H]1O[C@H](CO)[C@@H](O)[C@H](O)[C@H]1O` (stereo partly specified), in that order: -0.594% and -0.606%.
With `COc1cc2c(cc1OC)[C@@H]1[C@H](O)[C@@H](OC)C=C3CCN(C2)[C@H]31`, the figures for the Potency in experiment [1] and in experiment [2] were 12.8 µM (active) and 4.53 µM (active), respectively.
For the compound `CCN1CCN(Cc2ccc(NC(=O)Nc3ccc(Oc4cc(NC)ncn4)cc3)cc2C(F)(F)F)CC1`, in experiment [1], the Potency is 25.9 µM (active). Also, the max response in experiment [2] was -109%.
With `CO[C@H]1/C=C/C=C/C=C/C[C@H](OC(=O)[C@@H](C)NC(=O)C2CCCCC2)[C@H](C)[C@@H](O)/C(C)=C/CCc2cc(O)cc(c2)NC(=O)C1`, the Potency is 0.306 µM (active) in experiment [1] and 0.343 µM (active) in experiment [2].
Turning to `CC(O)/C=C/C1OC(=O)CC1Nc1ccc(C(=O)O)cc1` (stereo unspecified), the max response in experiment [1] was -10.3%; in experiment [2], -8.85%.
For `C/C=C1\[C@H](O[C@@H]2O[C@H](CO)[C@@H](O)[C@H](O)[C@H]2O)OC=C(C(=O)OC)[C@H]1CC(=O)O`, in that order: -9.39% and 3.99%.
Take `O=C1CCC=CC1(O)C(=O)OCc1ccccc1O[C@@H]1O[C@H](CO)[C@@H](O)[C@H](O)[C@H]1O` (stereo partly specified): the max response in experiment [1] was -18.5%; in experiment [2], -24.1%.
On to `COc1cc(O)cc(/C=C/c2ccc(O[C@@H]3O[C@H](CO)[C@@H](O)[C@H](O)[C@H]3O)cc2)c1`, for which the results for the max response in experiment [1] and in experiment [2] were -0.761% and -4.02%, respectively.
Take `CN(C)C/C=C/C(=O)Nc1cccc(C(=O)Nc2cccc(Nc3ncc(Cl)c(-c4c[nH]c5ccccc45)n3)c2)c1`: the Potency in experiment [1] was 0.259 µM (active); in experiment [2], 0.58 µM (active).
Take `C=C1CCC2C(C)(C(=O)O)CCCC2(C)C1CCC(C)CC(=O)O` (stereo unspecified): the max response in experiment [1] was 1.5%; in experiment [2], -0.0508%.
For `CC(C)CNCc1ccc(-c2ccccc2S(=O)(=O)N2CCCC2)cc1`, in that order: 1.47% and -19.2%.
For `CC1CCC2C(C)(C)[C@@H](O)CC[C@]2(C)C12Cc1c(O)cc3c(c1O2)CN(C(CCC(=O)O)C(=O)O)C3=O` (stereo partly specified), in that order: -1.01% and -4.16%.
For `C[C@@H]1O[C@@H](OC[C@H]2O[C@@H](OC(CCCCc3ccc(O)cc3)CCc3ccc(O)cc3)[C@H](O)[C@@H](O)[C@@H]2O)[C@H](O)[C@H](O)[C@H]1O` (stereo partly specified), in that order: 3.8% and 1.77%.
As for `CC1(C)CCCC2(C)C1C(O)C=C(CO)C2(O)CO` (stereo unspecified), in experiment [1], the compound was called inactive. Moreover, the max response in experiment [2] is -0.916%.
In the case of `CC(C)c1c2cc(-c3ccnc(NC4CCC(NC5CCOCC5)CC4)n3)ccc2nn1C` (stereo unspecified), the results for the Potency in experiment [1] and in experiment [2] were 0.58 µM (active) and 0.13 µM (active), respectively.
Turning to `CC(C)CC(=O)O[C@@H]1OC=C(CO[C@@H]2O[C@H](CO)[C@@H](O)[C@H](O)[C@H]2O)[C@H]2[C@@H]3O[C@H]3[C@@](O)(CO)[C@@H]12`, the max response in experiment [1] was -0.109%; in experiment [2] it was -8.14%.
`c1cc(Nc2cc(C3CC3)[nH]n2)nc(Nc2ccc3nc[nH]c3c2)n1`: the results for the Potency in experiment [1] and in experiment [2] were 0.82 µM (active) and 1.16 µM (active), respectively.
Take `CC(C)N(CCCCOCC(=O)NS(C)(=O)=O)c1cnc(-c2ccccc2)c(-c2ccccc2)n1`: the max response in experiment [1] was -11.5%. Moreover, the compound was called inactive in experiment [2].
Turning to `COC(=O)C[C@H]1C(C)(C)[C@H](OC(C)=O)C2CC3=C4CC(=O)O[C@@H](c5ccoc5)[C@]4(C)CCC3[C@@]1(C)C2=O` (stereo partly specified), the results for the max response in experiment [1] and in experiment [2] were 3.53% and -19.9%, respectively.
As for `C=C(C(=O)OC)C1C(O)CC2(C)C(=O)CCC(O)(CO)C2C1O` (stereo unspecified), the compound was classed as inactive in experiment [1]. For the same compound, in experiment [2], the max response is -2.27%.
Regarding `NC(=O)c1cnc(NCCc2ccc(O)c(Cl)c2)nc1NCc1ccccc1`, the Potency in experiment [1] was 7.31 µM (active); in experiment [2] it was 6.51 µM (active).
The corresponding values for `Cc1ccc([N+](=O)[O-])cc1S(=O)(=O)N(C)/N=C/c1cnc2ccc(Br)cn12` are 0.082 µM (active) and 0.103 µM (active).
The corresponding values for `Cc1cc(O)c(-c2ccc([C@@H](C)CN(C)C)cc2)c2c1[nH]c(=O)c1sccc12` are 0.116 µM (active) and 0.0259 µM (active).
As to `N[C@@]1(C(=O)O)CC[C@H]2[C@H](C(=O)O)[C@H]21`, the result in experiment [1] was inactive. For the same compound, the max response in experiment [2] was 4.28%.
Consider `C=C1OC2CC(C(=O)O)C=CC2NC1=O` (stereo unspecified), for which the figures for the max response in experiment [1] and in experiment [2] were -1.3% and 3.15%, respectively.
`CC(C)[C@@H]1C(=O)N(S(C)(=O)=O)[C@@H]2CCN(C(=O)/C=C/CN3CCCCC3)[C@H]21`: the compound was called inactive in experiment [1]. In experiment [2], the max response was -1.35%.
For the compound `C[C@H]1CC(=O)Nc2cccc(-c3cnn(C(C)(C)C)c3)c2N1`, the results for the max response in experiment [1] and in experiment [2] were -2.99% and 2.23%, respectively.
In the case of `C[C@@H]1C(=O)O[C@H]2[C@@H](O)C34[C@H]5C[C@@H](C(C)(C)C)C36[C@@H](OC(=O)[C@@H]6O)O[C@@]4(C(=O)O5)[C@@]12O` (stereo partly specified), the max response is -0.587% in experiment [1] and -1.43% in experiment [2].
The corresponding values for `CC1NC(=O)CCCNC(=O)C(Cc2c[nH]c3ccccc23)NC(=O)C(C)NC(=O)C(C(C)C)NC(=O)C(C(C)c2ccccc2)NC(=O)C(C(C)C)NC1=O` (stereo not drawn) (cyclo([GABA]AV[ξPhe(βξ-Me)]VAW); configuration not given here) are -8.98% and -4.9%.
For `N#CC(c1ccnc(OCc2ccc(CN3CCOCC3)cc2)n1)c1nc2ccccc2s1` (stereo unspecified), the result in experiment [1] was inactive. The Potency in experiment [2] is 5.17 µM (active).
As for `CC1(C)CC[C@]23CO[C@@]4(CCC5[C@@]6(C)CC[C@H](O[C@@H]7OC[C@H](O[C@@H]8O[C@H](CO)[C@@H](O)[C@H](O)[C@H]8O)[C@H](O)[C@H]7O[C@@H]7O[C@H](CO)[C@@H](O[C@@H]8O[C@H](CO)[C@@H](O)[C@H](O)[C@H]8O)[C@H](O)[C@H]7O)[C@@](C)(CO)C6CC[C@@]5(C)[C@]4(C)C[C@H]2OC2OCC(O)C(O)C2O)C3C1` (stereo partly specified), the results for the Potency in experiment [1] and in experiment [2] were 1.55 µM (active) and 2.45 µM (active), respectively.
On to `O=C1OCc2cc3cccc(O[C@@H]4O[C@H](CO)[C@@H](O)[C@H](O)[C@H]4O)c3c(O)c21`, for which the max response in experiment [1] was 3.34%; in experiment [2] it was -24.4%.
The corresponding values for `COc1cc(O)cc(C)c1C(=O)OC1C(CO)OC(OC2C(O)C(O)C(O)C(O)C2O)C(O)C1O` (stereo unspecified) are -0.0302% and 4.85%.
As to `CC1(C)CC[C@]2(C(=O)O[C@@H]3O[C@H](CO)[C@@H](O)[C@H](O)[C@H]3O)CC[C@]3(C)C(=CCC4[C@@]5(C)C[C@@H](O)[C@H](O)[C@](C)(C(=O)O)C5CC[C@]43C)C2C1O` (stereo partly specified), the max response was 2.5% in experiment [1] and -1.42% in experiment [2].
For `CC1(C)CC[C@]2(CO[C@@H]3O[C@H](CO)[C@@H](O)[C@H](O)[C@H]3O)[C@@H](O)C[C@]3(C)C(=CCC4[C@@]5(C)CC[C@H](O[C@@H]6O[C@H](CO[C@@H]7O[C@H](CO[C@@H]8OC[C@@H](O)[C@H](O)[C@H]8O)[C@@H](O)[C@H](O)[C@H]7O)[C@@H](O)[C@H](O)[C@H]6O)C(C)(C)C5CC[C@]43C)[C@@H]2C1` (stereo partly specified), in that order: -5.37% and -6.51%.

For the origin of these results see PubChem BioAssay (NCATS).
